We go through 14 compounds from PubChem BioAssay (NCATS).

Each structure is given as a SMILES string. Several values for one entry are separate records, joined by “and”; a condition that tells them apart may be missing. Identical values can stand only once. Results filed as inconclusive are left out. Activity calls are given as the source filed them. Unless noted, calls come from the whole dose curve.

Assay [1] deals with Glucocorticoid receptor (Homo sapiens) (UniProt P04150). Put plainly: qHTS assay for small molecule antagonists of glucocorticoid receptor signaling (AID 588533; active = well fitted inhibition curve with a large enough effect in the signal ratio, with a control signal flat, not every such curve was filed as active; the % refers to the signal ratio; note: % is set by controls: 0 for no effect and ±100 for the full control effect). The essentials: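 Antagonist-mode qHTS: compound titrations added to GRE-bla HeLa cells, then dexamethasone 2 nM final; 18 h, 37 C. CCF4 FRET fluorescence normalized to dexamethasone and DMSO; IC50 from Hill fit.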
Glucocorticoid receptor (Homo sapiens), sequence (P04150 whole entry, looked up): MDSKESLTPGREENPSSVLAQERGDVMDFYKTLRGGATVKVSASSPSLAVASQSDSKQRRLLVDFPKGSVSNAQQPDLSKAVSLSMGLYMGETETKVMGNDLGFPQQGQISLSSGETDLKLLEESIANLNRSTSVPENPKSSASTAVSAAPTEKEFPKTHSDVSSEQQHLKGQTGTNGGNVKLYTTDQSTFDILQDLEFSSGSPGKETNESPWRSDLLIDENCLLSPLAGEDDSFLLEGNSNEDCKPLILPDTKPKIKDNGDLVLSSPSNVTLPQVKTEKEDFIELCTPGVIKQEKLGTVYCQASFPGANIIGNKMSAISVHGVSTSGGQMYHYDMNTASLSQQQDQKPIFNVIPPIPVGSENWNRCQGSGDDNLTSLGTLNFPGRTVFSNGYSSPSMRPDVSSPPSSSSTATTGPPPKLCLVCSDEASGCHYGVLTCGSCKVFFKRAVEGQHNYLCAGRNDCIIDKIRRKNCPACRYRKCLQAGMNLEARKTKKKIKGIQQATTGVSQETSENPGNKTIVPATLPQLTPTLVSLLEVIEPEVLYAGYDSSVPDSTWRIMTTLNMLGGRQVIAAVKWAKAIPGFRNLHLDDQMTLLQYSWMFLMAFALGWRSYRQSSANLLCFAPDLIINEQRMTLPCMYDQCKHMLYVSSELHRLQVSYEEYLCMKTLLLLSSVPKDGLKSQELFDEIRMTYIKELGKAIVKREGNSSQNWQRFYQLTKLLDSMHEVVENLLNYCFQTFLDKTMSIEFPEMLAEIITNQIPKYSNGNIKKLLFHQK

Assay [2] addresses Peroxisome proliferator-activated receptor gamma (Homo sapiens) (UniProt P37231). Put plainly: qHTS assay for small molecule agonists of peroxisome proliferator-activated receptor gamma signaling (AID 588536; active = well fitted curve in the direction sought with a large enough effect in the signal ratio, with a control signal flat, not every such curve was filed as active; the % refers to the signal ratio;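 note: 0% = DMSO basal wells and 100% = rosiglitazone at 2 µM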). The essentials: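 HEK293 UAS-bla reporter line, 1% charcoal/dextran FBS; titration, 16 h, 37 C; CCF4 loading 2 h RT; fluorescence 460/530 nm. Normalized to rosiglitazone 2 uM = 100%, DMSO = 0%.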

The target is the same in assay [3]. Nature of the assay: qHTS assay for small molecule antagonists of peroxisome proliferator-activated receptor gamma signaling (AID 588537; active = well fitted inhibition curve with a large enough effect in the signal ratio, with a control signal flat, not every such curve was filed as active; the % refers to the signal ratio;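 note: reporter cells co-stimulated with 50 nM rosiglitazone agonist during compound treatment; % of control where 0% means no effect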). Put shortly:
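PPARγ-UAS-bla HEK293 cells (3000/well) in 1% charcoal/dextran-stripped FBS are treated with compound, then stimulated with 50 nM rosiglitazone for 16 h at 37 °C. Read-out is CCF4 β-lactamase fluorescence after 2 h at RT. IC50 comes from Hill fits normalised to rosiglitazone and DMSO.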

The target in assay [4] is Vitamin D3 receptor (Homo sapiens) (UniProt P11473). Nature of the assay: qHTS assay for small molecule antagonists of vitamin D receptor signaling (AID 588541).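 Note: receptor activated by calcitriol during compound treatment; series mostly up to about 77 µM; % is set by controls: 0 for no effect and ±100 for the full control effect.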 Put shortly: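 VDR-UAS-bla HEK293T cells in 2% charcoal-stripped FBS were stimulated with 1-alpha,25-dihydroxyvitamin D3 (3 nM final) plus compound for 16 h at 37 C. The beta-lactamase CCF4 readout was normalized to 50 nM agonist and DMSO, and Hill fits gave IC50.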
Vitamin D3 receptor (Homo sapiens), sequence (P11473 whole entry, looked up): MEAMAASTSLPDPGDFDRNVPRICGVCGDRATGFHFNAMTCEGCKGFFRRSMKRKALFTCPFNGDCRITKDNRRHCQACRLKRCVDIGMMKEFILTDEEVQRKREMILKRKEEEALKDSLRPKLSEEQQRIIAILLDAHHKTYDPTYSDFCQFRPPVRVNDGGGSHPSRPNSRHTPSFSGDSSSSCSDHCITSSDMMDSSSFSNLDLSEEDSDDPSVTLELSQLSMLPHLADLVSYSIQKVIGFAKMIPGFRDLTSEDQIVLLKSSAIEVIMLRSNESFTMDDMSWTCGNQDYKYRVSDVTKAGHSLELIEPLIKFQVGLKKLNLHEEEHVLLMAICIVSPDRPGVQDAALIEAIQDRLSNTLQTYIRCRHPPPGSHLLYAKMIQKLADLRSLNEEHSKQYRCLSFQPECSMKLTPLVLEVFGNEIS
In general terms: In qHTS, concentration-response curves come from the screen itself.

Assay [5] in a line: qHTS assay for small molecule agonists of retinoid X receptor alpha signaling (AID 588544). Particulars: HEK293T RXRa-UAS-bla, beta-lactamase reporter, 18 h; 530 nm emission.
Assay [6] deals with Retinoic acid receptor RXR-alpha (Homo sapiens) (UniProt P19793). The assay is described as above.
Retinoic acid receptor RXR-alpha (Homo sapiens), sequence (P19793 whole entry, looked up): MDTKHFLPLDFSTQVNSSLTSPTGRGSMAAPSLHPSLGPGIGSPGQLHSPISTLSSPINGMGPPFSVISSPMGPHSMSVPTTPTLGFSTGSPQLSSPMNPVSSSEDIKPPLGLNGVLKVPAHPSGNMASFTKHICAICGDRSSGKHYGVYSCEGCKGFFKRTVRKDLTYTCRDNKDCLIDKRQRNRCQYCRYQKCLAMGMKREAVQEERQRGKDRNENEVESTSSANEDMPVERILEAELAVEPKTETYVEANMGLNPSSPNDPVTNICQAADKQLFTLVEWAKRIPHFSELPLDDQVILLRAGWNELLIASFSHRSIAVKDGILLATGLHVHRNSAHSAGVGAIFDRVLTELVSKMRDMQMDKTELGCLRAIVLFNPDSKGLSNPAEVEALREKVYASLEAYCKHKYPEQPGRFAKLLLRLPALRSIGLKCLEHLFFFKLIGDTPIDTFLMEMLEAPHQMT
Assay [7] in a line: qHTS assay for small molecule antagonists of retinoid X receptor alpha signaling (AID 588546; active = well fitted inhibition curve with a large enough effect in the signal ratio, with a control signal flat, not every such curve was filed as active; the % refers to the signal ratio;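 note: cells stimulated with 9-cis-retinoic acid as agonist; % is set by controls: 0 for no effect and ±100 for the full control effect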). Particulars: HEK293T RXRa-UAS-bla, beta-lactamase ratio, antagonist mode; measured here: W530 green channel, cytotoxicity proxy. The essentials:
(§1)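 Beta-lactamase reporter inhibition, read as CCF4 fluorescence ratio (ex 405, em 460/530 nm) after 2 h at RT. HEK293T UAS-bla cells, 2500/well, were stimulated with 9-cis-RA at 500 or 100 nM final alongside test compound for 18 h at 37 C.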

Assay [8] concerns the target Retinoic acid receptor RXR-alpha (Homo sapiens) (UniProt P19793). The assay is described as above. As to conditions: HEK293T RXRa-UAS-bla, beta-lactamase ratio, antagonist mode. The essentials:
as §1

The target of assay [9] is Thyroid hormone receptor beta (Homo sapiens) (UniProt P10828). Put plainly: qHTS assay for small molecule antagonists of thyroid hormone receptor beta signaling (AID 588547; active = well fitted inhibition curve with a large enough effect in the signal ratio, with a control signal flat, not every such curve was filed as active; the % refers to the signal ratio;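 note: cells stimulated with 0.4 nM T3 agonist during compound exposure; series mostly up to about 77 µM; % is set by controls: 0 for no effect and ±100 for the full control effect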). As to conditions: TR-UAS-bla HEK293, beta-lactamase ratio, antagonist mode, 18 h. Put shortly: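 TR-UAS-bla GripTite HEK293 cells in 2% charcoal/dextran FBS medium; compounds 0.59 nM to 92 uM with T3 at 0.4nM final, 18 h at 37 C. Beta-lactamase read by CCF4 fluorescence (460/530 nm); Hill fits gave IC50 and efficacy.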
Thyroid hormone receptor beta (Homo sapiens), sequence (P10828 whole entry, looked up): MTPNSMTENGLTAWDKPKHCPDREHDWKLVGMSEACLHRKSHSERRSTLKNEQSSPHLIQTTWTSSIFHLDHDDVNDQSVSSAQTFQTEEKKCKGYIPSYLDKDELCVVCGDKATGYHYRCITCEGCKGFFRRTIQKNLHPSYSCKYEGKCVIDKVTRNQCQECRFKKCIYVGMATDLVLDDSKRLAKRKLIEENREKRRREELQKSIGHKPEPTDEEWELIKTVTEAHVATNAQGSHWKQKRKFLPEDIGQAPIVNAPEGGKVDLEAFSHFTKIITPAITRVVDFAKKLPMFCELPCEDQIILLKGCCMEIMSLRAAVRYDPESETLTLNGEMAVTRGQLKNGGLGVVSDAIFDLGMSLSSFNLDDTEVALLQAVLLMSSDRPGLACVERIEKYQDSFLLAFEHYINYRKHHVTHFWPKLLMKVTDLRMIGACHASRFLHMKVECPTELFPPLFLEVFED

Assay [10] concerns the target Peroxisome proliferator-activated receptor delta (Homo sapiens) (UniProt Q03181). Nature of the assay: qHTS assay for small molecule agonists of peroxisome proliferator-activated receptor delta signaling (AID 588534).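 Note: 0% = DMSO basal wells and 100% = positive control agonist at 10 µM.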 Put shortly: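 Cells carrying a PPAR-delta beta-lactamase reporter were treated with compounds for 18 h at 37 °C in agonist mode. CCF4 fluorescence was read after 2 h; EC50 and efficacy from Hill fits.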

Assay [11] in a line: qHTS assay for small molecule antagonists of peroxisome proliferator-activated receptor delta signaling (AID 588535; active = well fitted inhibition curve with a large enough effect in the signal ratio, with a control signal flat, not every such curve was filed as active; the % refers to the signal ratio;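 for max response: cells co-treated with a PPAR-delta agonist as stimulator during compound exposure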). Particulars: HEK293T PPARd-UAS-bla, beta-lactamase FRET ratio, 18 h; 460 nm channel. Put shortly:
(§2)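 Antagonist-mode beta-lactamase reporter (GeneBLAzer PPAR-delta-UAS-bla) in HEK293T cells, 2% charcoal/dextran FBS, 4000 cells/well. Compound titrations, 18 h at 37 C; CCF4 ratio read, IC50 and efficacy from Hill fits.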

Assay [12] deals with Peroxisome proliferator-activated receptor delta (Homo sapiens) (UniProt Q03181). The description is as above. Put shortly: as §2
Peroxisome proliferator-activated receptor delta (Homo sapiens), sequence (Q03181 whole entry, looked up): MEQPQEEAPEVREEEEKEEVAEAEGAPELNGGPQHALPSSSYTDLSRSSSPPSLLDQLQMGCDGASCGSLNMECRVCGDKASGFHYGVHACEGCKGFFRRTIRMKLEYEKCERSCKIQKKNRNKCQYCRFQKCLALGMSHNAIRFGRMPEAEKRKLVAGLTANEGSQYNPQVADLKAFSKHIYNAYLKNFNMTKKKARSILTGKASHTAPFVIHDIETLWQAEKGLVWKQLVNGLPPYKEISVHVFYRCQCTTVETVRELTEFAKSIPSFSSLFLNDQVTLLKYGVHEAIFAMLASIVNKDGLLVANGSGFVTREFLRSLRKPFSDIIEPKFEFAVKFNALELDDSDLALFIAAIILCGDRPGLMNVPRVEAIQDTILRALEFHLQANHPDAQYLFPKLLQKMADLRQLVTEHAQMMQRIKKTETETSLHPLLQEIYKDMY
In assay [13] the target is Thyroid hormone receptor beta (Homo sapiens) (UniProt P10828). Nature of the assay: qHTS assay for small molecule agonists of thyroid hormone receptor beta signaling (AID 588545).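 Note: 0% = DMSO only and 100% = 10 nM T3.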 Put shortly: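 Beta-lactamase reporter activity under TR response element control is measured in HEK 293 cells after 18 hrs compound exposure. Signal is ratiometric CCF4 fluorescence, 460/530 nm.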

In assay [14] the target is Voltage-gated inwardly rectifying potassium channel KCNH2 (Homo sapiens) (UniProt Q12809). Put plainly: qHTS Assay for Small Molecule Inhibitors of the Human hERG Channel Activity (AID 588834; active = well fitted curve in the direction sought with a large enough effect; an effect the other way counts as inactive or inconclusive;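 note: top concentration of the series differs between compounds; % is set by controls: 0 for no effect and ±100 for the full control effect; lower thallium flux fluorescence means stronger hERG block; nearly all actives have a fitted effect of over 50% in size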). Put shortly:
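Measured: FluxOR fluorescence after thallium stimulation in U2OS cells transduced with hERG by baculovirus. Compounds pre-incubated around 10 min; medium Opti-MEM with 2% FCS. AC50 from Hill equation.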

For assay [15], the target named is Luciferin 4-monooxygenase (Photinus pyralis) (UniProt P08659). Nature of the assay: Biochemical firefly luciferase enzyme assay for NPC (AID 624030; active = well fitted curve in the direction sought with a large enough effect; an effect the other way counts as inactive or inconclusive;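 note: purified P. pyralis luciferase at 10 nM with luciferin and ATP substrate; series mostly up to about 59 µM; 0% = DMSO and -100% = full luciferase inhibition by PTC124 control; nearly all actives have a fitted effect of over 70% in size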). Put shortly:
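Purified P. pyralis luciferase at 10 nM in 50 mM Tris Acetate (final), luminescence read within 5 minutes of enzyme addition to compounds. Activity normalised to PTC124 versus DMSO; concentration-response curves classed by r2, magnitude and activity.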

Assay [16] is described as follows: S16 Schwann cell PMP22 intronic element firefly luciferase assay (AID 624032; active = well fitted curve in the direction sought with a large enough effect; an effect the other way counts as inactive or inconclusive;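 note: series mostly up to about 58 µM; plate controls were DMSO for no effect and PTC124 positive control mean for full effect; nearly all actives have a fitted effect of over 30% in size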). The essentials: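 Rat S16 Schwann cells stably carrying firefly luciferase driven by a PMP22 intronic element, in 10% FBS, treated 24 h at 37 C. ONE-Glo luminescence normalized to PTC124 control and DMSO (0%); curves classed by r2, magnitude and activity.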

Peroxisome proliferator-activated receptor gamma (Homo sapiens), sequence (P37231 whole entry, looked up): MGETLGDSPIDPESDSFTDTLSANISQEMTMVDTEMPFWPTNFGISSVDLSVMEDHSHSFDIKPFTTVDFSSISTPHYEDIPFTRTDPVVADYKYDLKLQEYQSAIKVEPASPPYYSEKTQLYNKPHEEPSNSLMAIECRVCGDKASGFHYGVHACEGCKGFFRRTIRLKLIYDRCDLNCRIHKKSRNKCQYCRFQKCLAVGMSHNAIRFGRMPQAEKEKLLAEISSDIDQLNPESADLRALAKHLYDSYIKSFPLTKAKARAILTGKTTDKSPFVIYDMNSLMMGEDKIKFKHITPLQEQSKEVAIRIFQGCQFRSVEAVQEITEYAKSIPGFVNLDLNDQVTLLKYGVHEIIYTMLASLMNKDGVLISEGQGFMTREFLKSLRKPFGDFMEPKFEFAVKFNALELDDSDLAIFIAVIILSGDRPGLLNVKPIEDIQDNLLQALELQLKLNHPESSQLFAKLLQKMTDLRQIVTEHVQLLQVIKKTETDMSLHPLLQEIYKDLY
Luciferin 4-monooxygenase (Photinus pyralis), sequence (P08659 whole entry, looked up): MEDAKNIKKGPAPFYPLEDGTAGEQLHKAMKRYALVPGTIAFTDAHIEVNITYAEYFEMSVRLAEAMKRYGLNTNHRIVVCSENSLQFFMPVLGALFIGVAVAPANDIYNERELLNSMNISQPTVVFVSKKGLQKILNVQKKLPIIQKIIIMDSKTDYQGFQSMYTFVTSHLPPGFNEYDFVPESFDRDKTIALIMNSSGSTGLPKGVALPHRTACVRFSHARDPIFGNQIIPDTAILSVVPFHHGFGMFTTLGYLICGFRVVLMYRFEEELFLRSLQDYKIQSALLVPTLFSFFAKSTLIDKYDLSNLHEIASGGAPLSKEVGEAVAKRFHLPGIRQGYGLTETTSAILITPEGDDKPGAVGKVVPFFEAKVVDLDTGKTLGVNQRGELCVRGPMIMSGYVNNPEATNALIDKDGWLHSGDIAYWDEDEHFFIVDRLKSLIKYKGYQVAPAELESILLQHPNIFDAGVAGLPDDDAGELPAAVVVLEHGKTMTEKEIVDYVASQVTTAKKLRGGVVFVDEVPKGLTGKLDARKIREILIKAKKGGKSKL
Voltage-gated inwardly rectifying potassium channel KCNH2 (Homo sapiens), sequence (Q12809 whole entry, looked up): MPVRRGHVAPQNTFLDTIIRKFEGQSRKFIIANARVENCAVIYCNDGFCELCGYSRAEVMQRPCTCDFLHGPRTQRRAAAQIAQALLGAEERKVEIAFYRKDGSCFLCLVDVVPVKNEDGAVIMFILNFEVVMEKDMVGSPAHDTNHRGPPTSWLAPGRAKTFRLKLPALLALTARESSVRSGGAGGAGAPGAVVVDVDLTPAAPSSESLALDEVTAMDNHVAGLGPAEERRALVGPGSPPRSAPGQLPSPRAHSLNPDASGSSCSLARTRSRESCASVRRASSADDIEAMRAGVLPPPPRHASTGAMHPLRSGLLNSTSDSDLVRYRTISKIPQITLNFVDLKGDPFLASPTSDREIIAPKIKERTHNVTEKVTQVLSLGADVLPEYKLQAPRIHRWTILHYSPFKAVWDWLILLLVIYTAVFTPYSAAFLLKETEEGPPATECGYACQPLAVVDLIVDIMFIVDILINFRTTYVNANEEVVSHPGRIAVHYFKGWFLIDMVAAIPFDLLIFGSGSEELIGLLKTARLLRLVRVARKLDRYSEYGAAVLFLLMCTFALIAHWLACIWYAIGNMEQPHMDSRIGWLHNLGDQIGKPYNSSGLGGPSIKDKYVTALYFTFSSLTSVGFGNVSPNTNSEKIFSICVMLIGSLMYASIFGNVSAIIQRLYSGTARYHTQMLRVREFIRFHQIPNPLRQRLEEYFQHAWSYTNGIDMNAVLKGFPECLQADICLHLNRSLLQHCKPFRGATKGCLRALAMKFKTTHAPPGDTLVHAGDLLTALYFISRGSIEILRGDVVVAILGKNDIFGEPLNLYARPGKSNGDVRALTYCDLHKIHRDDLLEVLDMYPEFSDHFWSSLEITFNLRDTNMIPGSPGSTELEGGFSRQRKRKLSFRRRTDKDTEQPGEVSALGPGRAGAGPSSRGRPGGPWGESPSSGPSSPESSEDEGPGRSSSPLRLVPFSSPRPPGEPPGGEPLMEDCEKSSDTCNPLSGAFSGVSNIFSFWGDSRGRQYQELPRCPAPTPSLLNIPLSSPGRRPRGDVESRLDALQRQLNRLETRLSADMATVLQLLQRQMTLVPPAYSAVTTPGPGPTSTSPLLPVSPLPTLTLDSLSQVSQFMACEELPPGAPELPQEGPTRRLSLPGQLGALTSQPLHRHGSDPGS

On to `C[C@]12CCC(=O)C(O)=C1CC[C@@H]1[C@@H]2CC[C@]2(C)C(=O)CC[C@@H]12`, for which the Potency result in assay [1], in assay [3] and in assay [6] was “inactive” each time. Besides, the compound was called inactive in [2] and in assay [4]. The max response in assay [5] is 21.6%; in assay [7], 17.4%; in assay [8] it was 13.8% (inactive). In assay [9], the activity change % (negative = inhibition) is 9.32% (inactive).

Regarding `CN(C)/N=N/c1nc[nH]c1C(N)=O`, the call in assay [10] was inactive.

As for `NC(=O)N/N=C/c1ccc([N+](=O)[O-])o1`, the call in [10] was inactive.

Take `Cc1cn([C@H]2C[C@H](N=[N+]=[N-])[C@@H](CO)O2)c(=O)[nH]c1=O`: the compound was called inactive in assay [10].

Consider `Nc1ccc(O)c(C(=O)O)c1`, for which the result in assay [10] was inactive.

Turning to `CCCNC(=O)NS(=O)(=O)c1ccc(Cl)cc1`, the compound was classed as inactive in assay [10].

As for `Cn1cnc([N+](=O)[O-])c1Sc1ncnc2nc[nH]c12`, the compound was called inactive in assay [10].

Regarding `OC(Cn1cncn1)(Cn1cncn1)c1ccc(F)cc1F`, the call in assay [10] was inactive.

Regarding `Cc1ccc(S(=O)(=O)NC(=O)NN2CCCCCC2)cc1`, the outcome in [10] was inactive.

Consider `Cc1ccc(C)c(OCCCC(C)(C)C(=O)O)c1`, for which, in [10], the outcome was inactive.

Take `Nc1cc(-c2ccncc2)c[nH]c1=O`: the result in assay [10] was inactive.

Turning to `O=C1CCC(N2C(=O)c3ccccc3C2=O)C(=O)N1` (stereo unspecified), the call in [10] was inactive.

`CC1=C(/C=C/C(C)=C/C=C/C(C)=C/C(=O)Nc2ccc(O)cc2)C(C)(C)CCC1`: the outcome in assay [10] was inactive.

For the compound `OCCOc1ccccc1`, the Potency entry in assay [1], in assay [3], in assay [14], in assay [15] and in assay [16] was “inactive” in each case. Moreover, the compound was called inactive in [10], in [12], in assay [2], in assay [4] and in assay [13]. For the same compound, the max response in assay [11] is 16.7% and 12.5% and -5.77%; in assay [5], -2.94% and -12.9% and -4.25%; in [7] it was -0.71% and -11.6% and -11.4%; in [8], 15.3% (inactive) and -5.21% (inactive) and -13.9% (inactive). Also, the activity change % (negative = inhibition) in assay [9] was 12.7% (inactive) and 7.54% (inactive) and 6.22% (inactive).
